Data published in PMC12864922, “TDP-43 directly inhibits mRNA accumulation in neurites through modulation of mRNA stability”.
Whole data set: some 9,900 sequences, median “r (bound/input frequency ratio)” near 0.7, cut for the highest 2% near 6.5. For the sample, the highest values were picked, then their nearest neighbours and some sequences at random.

B1: ENSMUSG00000028439.291|Fam219a|94:98 (ssRNA)
RNA: GGGAGUUCUACAGUCCGACGAUCGCUUCGAUAUCCGCAUGCUAGUGUCUCUCCUUCAGGCGCCCCACAUGCCAGCAUUUCCACCCUCUGGAUUCUCCUCACAUGUCACUCUCCAGGUGCCGGGGCCUAGAGUGGGCCACACAGAAGGAGGAGUGGGGCUGUUGGCUUAGGAAGGGAAGCGCCUCUCUGUACACCACAACCAGGAGCUGCCCACUCCCCACACCUCCAGCCCAGCUUACCUCCCCCUAGUACAGAGAUCCUAAUUAGAUAAGAAAAUGCCAAGGGAGGCAAGCCAGAGAAAGCACUCUUGCGGUCGCACUAGUGUGGAAUUCUCGGGUGUCAAGG
B2: ENSMUSG00000090935.679|Synj2bp (ssRNA)
RNA: GGGAGUUCUACAGUCCGACGAUCGCUUCGAUAUCCGCAUGCUAUGAACCUUGAGAUUCACCACUGUCAGGAGCUCUCUCUCUCUGCUUAGAAUCAUCCAGACAGCGGGCUGGUCAGCCCACAUUAAAUAAGAACAUGUGGGACUAGAAUUCAGUCAACAAUGACAUGUUUCAUCAGGUGGUUAAAAUGUACAGAUUCUGUUGGAAAUGUUCCAUGGUAUUUCAAUAGCCAGAAUGAAGAACUGGGCUAAGUCCAGAGCUCUGCUCUCUGAGCAUCUGCCCCAGAUACAGAGGCAGAGUAUGAACUCUUGCGGUCGCACUAGUGUGGAAUUCUCGGGUGUCAAGG
B3: ENSMUSG00000043670.52|Diras1|235:240 (ssRNA)
RNA: GGGAGUUCUACAGUCCGACGAUCGCUUCGAUAUCCGCAUGCUACACCAGCCUACAGUAAGGUUGGGCUCCAUCCCUGCCUCUUCACACCUCCAUAGCUUCAUCCUUUGCAGACCUCUCCCUCUAUAUCUCUUUGCUCCCCCACCCCCAUUCUAUCUGCACCCCACAACCACACACUGGAGGUUUGAUCCCUGUGGAUCUGAAAACAGGGACCUGGCUAAGGAACUGCUCAUCCCAGUCAGGCCCAGAGAGGUUACCUUGCCUCUCCAUCUCUGUCCCACACACCCCAGCCAUGCCCACUGUCCCUCUUGCGGUCGCACUAGUGUGGAAUUCUCGGGUGUCAAGG
B4: ENSMUSG00000029028.191|Lrrc47 (ssRNA)
RNA: GGGAGUUCUACAGUCCGACGAUCGCUUCGAUAUCCGCAUGCUACCCAUCUCUGUGCAUCCUGACUGCGCACAUCCCAUCUCCGCAUGUGUACGCAUCUGUACCAGCACACAGCUGCCAUCCCUCGAGCCACAGUGCCUGGUCCUAAGGACCCAGCAGCUGCACAGAGGACUUGGUGGCCCCGUGCCUUGCCAUCUGGCUGAGAAGAGAACCAGACCCUCAGCCUUCCCCCUCGACACCUUCUCGUUGGUGACCUCUGACCUUAAAGGACCAUUUCUACCUUCUGUAAAAGAACACCUGUUUGGCUCUUGCGGUCGCACUAGUGUGGAAUUCUCGGGUGUCAAGG
B5: ENSMUSG00000061578.1057|Ksr2 (ssRNA)
RNA: GGGAGUUCUACAGUCCGACGAUCGCUUCGAUAUCCGCAUGCUAUGUGAAAGUCUGAUGACUCAAAUCAAAGUUUGGUUUUUCUUUUCUACUACUCUGAAGGAAAAUCUCAGCUUGGCUAUUUCUUCAUGUUUUAAAAAUGUCUUGACUUCUCUCAGCAACCAACUUCAGGUGCCAGGAUAUGAGAUGCUAAGGUUCAGGGGUGGUGGAGGUGAUUCUAUCCAGUGGCCAGCAAUACCCAAAAGCAGCCAACCAUGAAAAUAGAGGUUUGUAAUGUACAGAAGGCUGGGGGAGCUUUCAGGGGUCUCUUGCGGUCGCACUAGUGUGGAAUUCUCGGGUGUCAAGG
B6: ENSMUSG00000043670.174|Diras1 (ssRNA)
RNA: GGGAGUUCUACAGUCCGACGAUCGCUUCGAUAUCCGCAUGCUACAGCAAAGUCCCUGUGUGCGGUGAUAGGACUAGUGGCUGCUGCCCUAGGGCUCUGACAGAAUCUGAGCCUCUUUGCUGGUCAUGUGUACUCUGGAGACUGUCCCCCAUGUCUGCCCUGAGUUACGGAGCCCCUGUGGUAUCUGCGAGACUGUCCAGGAGACUUGAGUGGCUCCUGGGCCUGUGUCCCACCCAGAUGAGGGUGACUUAGAAUUCUGUGUUUAUGUGCCUGUGUGUGUGGAUGGGUGUGUGUCUGUCUUGGGCUCUUGCGGUCGCACUAGUGUGGAAUUCUCGGGUGUCAAGG
B7: ENSMUSG00000029636.81|Wasf3|153:157 (ssRNA)
RNA: GGGAGUUCUACAGUCCGACGAUCGCUUCGAUAUCCGCAUGCUAUGAUGUCUUCCAACCAGUGGGUGAUACGUUUUCCUGUUUCUUCCCUUUGCAAAUUGAAUUCCAGGUAGAUAUGGUUGUAGAGGGGAAAGUUUAACAAAUCAGAAUGAAAUGUUUGUCUGUUUGCACACUGGGCCUGGUGGCCUCCAAGGAAAACACAACGAUCGUUUGCUUUCUCUAUCUUGGCGCUUGCAACCGAGAGCGGCCAUUUUUAUGAGGGGAGCCCUGUGGGUACUCAUGUGGAAAGUGCCCACUGACUUUGGCUCUUGCGGUCGCACUAGUGUGGAAUUCUCGGGUGUCAAGG
B8: ENSMUSG00000029028.64|Lrrc47 (ssRNA)
RNA: GGGAGUUCUACAGUCCGACGAUCGCUUCGAUAUCCGCAUGCUAUGGGUAUGCUGUAGAUGUCUGUGUAGGUGUGGAUAUGCUGUAGGUAUCUGGGUGUGCUGUAGGUGUCUGUGUGGGUGUGGGUGUGCUGUGGGUGUCUGUGUGGGUGUGCUGUAGGUGUCUGUAGGUGUGGGUAUGCUGCAGGUGUGGGUGUGCUGUAGAUCUCUAUAGGUGUGGGUGUGCUGUAGGGGUCUGUGUGGGUAUAGGUGUGGGUGUGCUGUAGAUUCUGUGUAACUGGUUCUUUGCUGUUUCUCUGGGUGUUUCUCUUGCGGUCGCACUAGUGUGGAAUUCUCGGGUGUCAAGG
B9: ENSMUSG00000058297.508|Spock2 (ssRNA)
RNA: GGGAGUUCUACAGUCCGACGAUCGCUUCGAUAUCCGCAUGCUAUAGCCUGGGAGUUCUGGCAGGAGGCAAAGUUGGUGAGAGUCCUGGGACAUCUUACCCCCAGUGUUCCACAGGAGUCGUGACCACGUGUGAUGGGUGGGCACAGGUCUGCCUUGCUCCAGCCCCCUCCCUUGGUUUCUGUUGGUACCCAUUUGGCUUUUAUCUGCUUUCUGCUUCACCACUAAGUGCGUAGGUGGGGUCUUUUGAUAUCGGCUCCCCAAAGCCCAAGCCCACAGCCCUAGGAGAGAACCAGGGGCCCAUCUCUCUUGCGGUCGCACUAGUGUGGAAUUCUCGGGUGUCAAGG
B10: ENSMUSG00000031028.667|Tub|229:233 (ssRNA)
RNA: GGGAGUUCUACAGUCCGACGAUCGCUUCGAUAUCCGCAUGCUAAGGACAGGCAAAAUUUCUCUAGCUGAGAGCACACUUAGCCAGUUUUCACGCCUAGAACAUAUAUGUCGAUUUGCACAUGAUUGUCUUUUCCUAUUUUGGAGUGGUCAGACAUUUUAUUUUUGUUCAAAAUUAUCUGGAGUUUUAGACAAACUUGCAAAACUGUGCUUUUAUUAAGUGACUUUUUGAAUAAACUUUUUGGUAUUCUGAAGCAAAUGUAUUUAUUUAUUGCAUACUGCAAUGACAAACUUGGUAUUUUCCCACUCUUGCGGUCGCACUAGUGUGGAAUUCUCGGGUGUCAAGG
B11: ENSMUSG00000058297.445|Spock2|189:193 (ssRNA)
RNA: GGGAGUUCUACAGUCCGACGAUCGCUUCGAUAUCCGCAUGCUAUGGUGGGGCUGAAGGUUCCCAAGUAGCUUCUAGUUAAGCAAGCUUCGUGUUUCCUCAGGAGCAAGGUCACACAGGUCAGAUUAUUGUCGGUCCUGCGGGCCUCAUCCUUGAAUAAGCUGCCUGCCCAGUUCCUCCAUCCGUGUUCCUGCCUGCUCCCGUUCCCUUGUUGCGGGCAGGAGAGGUAGGGCACACAUGGAAAGAGUUCAACCAAAUUACGGCAGCACCACAUCUUGCCGAGCCCUGGAGCUGCCCUACUAAGACUCUUGCGGUCGCACUAGUGUGGAAUUCUCGGGUGUCAAGG
B12: ENSMUSG00000028439.22|Fam219a|136:142 (ssRNA)
RNA: GGGAGUUCUACAGUCCGACGAUCGCUUCGAUAUCCGCAUGCUACGCUGACCUGGGCCCGGUGGGAUGCAGCAGGAGAGACCCCUACCCUGCUGGUCCACUGGUCCCCAGCCCCGCGCCUCUUAGAGCCGCCAACCUCGUAACAGUCAUUGCUUCCUCCUAUGGUAGGACGUGUACCUCACACACAUCAAGGAGCCGGAGAAACCAAAACCGGGUCUGUCUCCAGCCCCGGGGCUGAGGAGGGGUGGGCACUGUUUGUUCGGUUACUUGGGGGGAACCACACCCAAGCACCCUGCCACCUCUCCCUCUUGCGGUCGCACUAGUGUGGAAUUCUCGGGUGUCAAGG
B13: ENSMUSG00000061578.153|Ksr2|12:16;34:49;85:89 (ssRNA)
RNA: GGGAGUUCUACAGUCCGACGAUCGCUUCGAUAUCCGCAUGCUAGACGGUCCUGGCAUACCAUGAUGGGUUACAUGGCACACACACACACACAAACUGUUUACAAUGGUCUCCCUGCCUCUCACGGGCACACAUCCAGGAGAAUGCACAUAGAGAGGUUCUGUGGUCUCUGCUGUCGCCUGGUGCUGAAUCCUGAGUGGUUUCCCCACUGAGGACCCUGUGACCCUGUGACCCUUGGCCCCUCCCUUAUUGUGCACACUCAGCACCCCAUCUUCCAAGCCUUUCUUCAUCCCCCACCUUCUUUUCUCUUGCGGUCGCACUAGUGUGGAAUUCUCGGGUGUCAAGG

target: TDP-43 (Homo sapiens, UniProt Q13148 1-414); test: RNA Bind-n-Seq with designed 260-mer pool; 25 mM Tris-HCl, 150 mM KCl, 3 mM MgCl2, BSA (printed 500 mg/mL), 20 units/mL SUPERase IN; pH not stated; 500 nM RNA pool, 1 h, 4 C; TDP-43 5, 50, 500 nM; high values mean tight binding; details: protein: recombinant; tags: SBP (GST cleaved off with PreScission; pGEX-GST-SBP)
Sequence (Q13148 whole entry): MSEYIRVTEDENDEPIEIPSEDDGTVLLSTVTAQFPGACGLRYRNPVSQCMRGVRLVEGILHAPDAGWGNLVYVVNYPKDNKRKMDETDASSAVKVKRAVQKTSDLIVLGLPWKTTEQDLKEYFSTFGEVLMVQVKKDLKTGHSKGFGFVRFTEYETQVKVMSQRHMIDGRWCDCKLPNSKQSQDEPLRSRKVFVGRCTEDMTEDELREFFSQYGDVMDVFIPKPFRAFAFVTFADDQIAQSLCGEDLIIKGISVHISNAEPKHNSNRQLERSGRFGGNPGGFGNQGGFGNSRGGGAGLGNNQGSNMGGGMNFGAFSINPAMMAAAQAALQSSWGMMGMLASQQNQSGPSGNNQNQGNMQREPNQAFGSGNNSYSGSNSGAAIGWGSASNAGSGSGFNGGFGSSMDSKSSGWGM
Summary of the method: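 For each oligo, R gives binding as its mapped-read-normalized abundance after pulldown divided by its abundance in input. Bead-captured SBP-tagged TDP-43 (5, 50 or 500 nM) was incubated with 500 nM of an in vitro-transcribed 260-nt 3′ UTR oligo pool for 1 h at 4 °C in 25 mM Tris-HCl, 150 mM KCl, 3 mM MgCl2, BSA and SUPERase IN on streptavidin beads. Washed, biotin-eluted RNA was reverse transcribed, PCR-amplified and sequenced.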

Row | Binder | binding signal
1 | B1 | 0.63 R (bound/input frequency ratio)
2 | B2 | 0.733 R (bound/input frequency ratio)
3 | B3 | 2.23 R (bound/input frequency ratio)
4 | B4 | 0.696 R (bound/input frequency ratio)
5 | B5 | 0.83 R (bound/input frequency ratio)
6 | B6 | 5.89 R (bound/input frequency ratio)
7 | B7 | 5.11 R (bound/input frequency ratio)
8 | B8 | 5.28 R (bound/input frequency ratio)
9 | B9 | 0.768 R (bound/input frequency ratio)
10 | B10 | 0.0728 R (bound/input frequency ratio)
11 | B11 | 0.0933 R (bound/input frequency ratio)
12 | B12 | 0.559 R (bound/input frequency ratio)
13 | B13 | 1.47 R (bound/input frequency ratio)
